Where “and” joins values, the source holds several entries; their conditions need not be identical. Equal values may be shown once. Values without a mark were called inactive. Calls of active or inactive are those of the source. No stated cut-off is given here; in the data, active means IC50 below about 90 µM; inactive means the rest. Where only a bound is given, the exact number is not on record here.

The nature of this experiment: DNA binding via SYBR dye displacement, late-stage follow-up, artefact control for HCV NS3 helicase inhibitor project, biochemical, fluorescence (AID 623970).
In the case of `Cc1ccc2nc(-c3ccc(NC(=O)c4ccc(NS(=O)(=O)c5ccccc5)cc4)cc3)sc2c1S(=O)(=O)O`, the IC50 (usually the midpoint of a concentration-inhibition curve) is over 100 µM.

`Cc1ccc2nc(-c3ccc4nc(-c5ccc(NC(=O)c6ccc(C(C)(C)C)cc6)cc5)sc4c3)sc2c1S(=O)(=O)O`: the 50% inhibitory concentration (IC50) was 16 µM (active).

With `COc1cccc2c(=O)c3cc(Cl)cc(C(=O)Nc4cc(Cl)ccn4)c3[nH]c12`, the IC50 is over 100 µM.

Take `Cc1ccc2nc(-c3ccc4nc(-c5ccc(NC(=O)c6cccc7ccccc67)cc5)sc4c3)sc2c1S(=O)(=O)O`: the IC50 is 30 µM (active).

With `Cc1ccc2nc(-c3ccc4nc(-c5ccc(NC(=O)c6ccc7ncoc7c6)cc5)sc4c3)sc2c1S(=O)(=O)O`, the IC50 is 46 µM (active).

On to `Cc1ccc2nc(-c3ccc4nc(-c5ccc(NC(=O)c6c(F)cccc6C(F)(F)F)cc5)sc4c3)sc2c1S(=O)(=O)O`, for which the IC50 was 64 µM (active).

As for `Cc1ccc2nc(-c3ccc4nc(-c5ccc(NC(=O)c6ccccc6)cc5)sc4c3)sc2c1S(=O)(=O)O`, the IC50 is over 100 µM.

`Cc1ccc2nc(-c3ccc(NC(=O)c4ccc(NC(=O)c5ccc(C(F)(F)F)cc5)cc4)cc3)sc2c1S(=O)(=O)O`: the IC50 was over 100 µM.

Take `Cc1ccc2nc(-c3ccc4nc(-c5ccc(NC(=O)c6cccc(C(F)(F)F)c6)cc5)sc4c3)sc2c1S(=O)(=O)O`: the IC50 is over 100 µM.

On to `CC(=O)Nc1ccc(-c2nc3ccc(-c4nc5ccc(C)c(S(=O)(=O)O)c5s4)cc3s2)cc1`, for which the IC50 is over 100 µM.

For the compound `Cc1ccc2nc(-c3ccc4nc(-c5ccc(NC(=O)c6ccccc6C(F)(F)F)cc5)sc4c3)sc2c1S(=O)(=O)O`, the IC50 was over 100 µM.

As to `Cc1ccc2nc(-c3ccc(NC(=O)c4ccc(N)cc4)cc3)sc2c1S(=O)(=O)O`, the IC50 is over 100 µM.

As to `Cc1ccc(C(=O)Nc2ccc(-c3nc4ccc(-c5nc6ccc(C)c(S(=O)(=O)O)c6s5)cc4s3)cc2)cc1`, the IC50 was over 100 µM.

On to `Cc1ccc(NC(=O)Nc2ccc(-c3nc4ccc(-c5nc6ccc(C)c(S(=O)(=O)O)c6s5)cc4s3)cc2)cc1`, for which the 50% inhibitory concentration (IC50) is 18 µM (active).

As to `Cc1ccc2nc(-c3ccc4nc(-c5ccc(NS(=O)(=O)c6ccc(C(F)(F)F)cc6)cc5)sc4c3)sc2c1S(=O)(=O)O`, the IC50 was 82 µM (active).

Consider `Cc1ccc2nc(-c3ccc4nc(-c5ccc(NC(=O)c6cc(C(F)(F)F)ccc6F)cc5)sc4c3)sc2c1S(=O)(=O)O`, for which the IC50 is over 100 µM.

As for `Cc1ccc2nc(-c3ccc4nc(-c5ccc(NC(=O)c6cccnc6)cc5)sc4c3)sc2c1S(=O)(=O)O`, the IC50 was over 100 µM.

`Cc1ccc2nc(-c3ccc4nc(-c5ccc(NC(=O)Nc6ccc(F)cc6)cc5)sc4c3)sc2c1S(=O)(=O)O`: the IC50 was 74 µM (active).

In the case of `Cc1ccc2nc(-c3ccc(N)cc3)sc2c1S(=O)(=O)O`, the IC50 is over 100 µM.

As for `Cc1ccc2nc(-c3ccc4nc(-c5ccc(NC(=O)c6ccc(Cl)cc6)cc5)sc4c3)sc2c1S(=O)(=O)O`, the concentration for half-maximal inhibition (IC50) was 31 µM (active).

For `CCOc1ccc2c(NNC(=O)c3cnccn3)c3c(nc2c1)CCCC3`, the IC50 was over 100 µM.

Regarding `Cc1ccc2nc(-c3ccc4nc(-c5ccc(NC(=O)c6ccc(F)cc6)cc5)sc4c3)sc2c1S(=O)(=O)O`, the IC50 is over 100 µM.

As to `Cc1ccc2nc(-c3ccc4nc(-c5ccc(NC(=O)c6cc(C(F)(F)F)cc(C(F)(F)F)c6)cc5)sc4c3)sc2c1S(=O)(=O)O`, the IC50 was 86 µM (active).

For `Cc1ccc2nc(-c3ccc4nc(-c5ccc(NC(=O)Nc6ccccc6)cc5)sc4c3)sc2c1S(=O)(=O)O`, the IC50 was over 100 µM.

With `COc1ccc(S(=O)(=O)Nc2ccc(-c3nc4ccc(-c5nc6ccc(C)c(S(=O)(=O)O)c6s5)cc4s3)cc2)cc1`, the IC50 is 42 µM (active).

On to `Cc1ccc2nc(-c3ccc4nc(-c5ccc(NC(=O)c6ccc(N(C)C)cc6)cc5)sc4c3)sc2c1S(=O)(=O)O`, for which the IC50 was over 100 µM.

`Cc1ccc2nc(-c3ccc4nc(-c5ccc(NC(=O)c6ccc(C(F)(F)F)c(F)c6)cc5)sc4c3)sc2c1S(=O)(=O)O`: the IC50 is 28 µM (active).

Take `Cc1ccc2nc(-c3ccc4nc(-c5ccc(NC(=O)c6ccc(Cl)c(Cl)c6)cc5)sc4c3)sc2c1S(=O)(=O)O`: the IC50 was 30 µM (active).

Regarding `Cc1ccc2nc(-c3ccc4nc(-c5ccc(NC(=O)c6ccc7ccccc7c6)cc5)sc4c3)sc2c1S(=O)(=O)O`, the IC50 is 36 µM (active) and 25 µM (active).

As for `Cc1ccc2nc(-c3ccc4nc(-c5ccc6nc(-c7ccc8nc(-c9ccc(N)cc9)sc8c7)sc6c5)sc4c3)sc2c1S(=O)(=O)O`, the IC50 is 14 µM (active).

With `Cc1ccc2nc(-c3ccc4nc(-c5ccc(NC(=S)Nc6ccccc6)cc5)sc4c3)sc2c1S(=O)(=O)O`, the IC50 is 30 µM (active).

`Cc1ccc2c(sc(-c3ccc4c(c3)sc(-c3ccc5c(c3)sc(-c3ccc(N(C)C)cc3)[n+]5C)[n+]4C)[n+]2C)c1S(=O)(=O)O` (tested in a mixture with another compound): the half-inhibitory concentration (IC50) was 61 µM (active).

Turning to `CCN(CC)c1ccc(-c2nc3ccc(C)c(S(=O)(=O)O)c3s2)cc1`, the IC50 was over 100 µM.

As for `Cc1ccc2nc(-c3ccc(NC(=O)c4ccc(NC(=O)OCC5c6ccccc6-c6ccccc65)cc4)cc3)sc2c1S(=O)(=O)O`, the IC50 was over 100 µM.

Source of the values: PubChem BioAssay AID623970 (The Scripps Research Institute Molecular Screening Center, 2012).
